PubChem BioAssay AID504832 (National Center for Advancing Translational Sciences (NCATS), 2011)
Hit rate of the full screen: of about 310,000 compounds, about 18,000 (5.8%) were called active. Not shown: some 22% with an inconclusive outcome. What follows is part of a selection rich in actives, with near analogues and random picks from the rest. Values without a mark were called inactive. The call rests on the fitted dose curve; in most records, active means well fitted inhibition curve with a large enough effect; inconclusive means small, poorly fitted or top-dose-only effect, or another doubt; inactive means no such curve, though single readings can be large or run the other way.
On the % scale 0 is the no-effect control and ±100 the full control effect; potency means the concentration at half of the fitted maximal effect.

Experiment: Primary qHTS for delayed death inhibitors of the malarial parasite plastid, 48 hour incubation
Details: P. falciparum luciferase growth in erythrocytes; series mostly up to 28.7 µM; activity change, negative = inhibition: at the top concentration
Method in brief: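 First compound was added to culture medium, then infected red cells at 0.1% parasitemia and 2% hematocrit (final). After incubation at 37 C under 5% CO2, luciferase detection reagent was dispensed and light output recorded.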
With `CCc1ccccc1NC(=O)c1cccs1` the “activity change, negative = inhibition” value was 39.7%. With `O=C(COC(=O)Cc1ccc(F)cc1)Nc1cc(S(=O)(=O)N2CCOCC2)ccc1N1CCCC1` the “activity change, negative = inhibition” value was 5.29%. With `CC(C)CN(C(=O)c1ccc2c(c1)OCO2)C1CCS(=O)(=O)C1` (stereo unspecified) the “activity change, negative = inhibition” value was 15.5%. For `CC(=O)c1cccc(NC(=O)C2CCN(C(=O)c3ccccc3Cl)CC2)c1`, the “activity change, negative = inhibition” value was 2.74%. In the case of `CCOC(=O)C1CCN(C(=O)C2CCN(S(=O)(=O)c3c(C)noc3C)CC2)CC1`, the “activity change, negative = inhibition” value is reported as -3.05%. With `Cc1ccc(S(=O)(=O)N(C)CC(=O)NCC(c2ccc(F)cc2)N2CCOCC2)cc1` (stereo unspecified) the Potency was 9.28 µM (active). For `COCCCn1c(Cc2csc(Nc3cccc(Cl)c3)n2)nnc1SCC(=O)OC1CCCCC1`, the Potency was 8.28 µM (active). In the case of `COc1ccc(CCn2c(-c3ccco3)nc3nc4ccccc4nc32)cc1OC`, the “activity change, negative = inhibition” value is reported as -18.5%. With `CC1(C)CC(=O)C(C2=NC(C)(C)Cc3ccccc32)=C(O)C1` the “activity change, negative = inhibition” value was -7.07%. In the case of `Cc1ccc(S(=O)(=O)NCc2ccc(C(=O)NC3CCC(C)CC3)cc2)cc1` (stereo unspecified), the “activity change, negative = inhibition” value is reported as -18.1%. In the case of `O=C1c2ccccc2C2=Nc3ccccc3SC(c3ccccc3F)C12` (stereo unspecified), the Potency is reported as 0.329 µM (active). In the case of `COc1ccc(N2C(=O)C(O)C2c2ccc(C)cc2)cc1` (stereo unspecified), the “activity change, negative = inhibition” value is reported as 5.17%. In the case of `Clc1ccc2nc3c(c(-c4ccccc4)c2c1)CNCC3`, the Potency is reported as 13.1 µM (active). With `COc1ccc(C2CC(=O)NC(=O)C2)cc1` the “activity change, negative = inhibition” value was 6.49%. With `COCCn1cnc2c1c(=O)n(CC(=O)NN)c(=O)n2Cc1ccccc1` the “activity change, negative = inhibition” value was -4.05%. In the case of `O=C(NCCCN1CCCC1=O)C(=O)NCC1OCCN1S(=O)(=O)c1ccc(Br)cc1` (stereo unspecified), the “activity change, negative = inhibition” value is reported as -17.4%. In the case of `CC(O)COc1ccccc1` (stereo unspecified), the “activity change, negative = inhibition” value is reported as -5.11%. For `COCCCn1c(SCC(=O)Nc2ccccc2)nnc1-c1ccncc1`, the “activity change, negative = inhibition” value was -1.61%. For `CC1(C)NC(=O)N(CC(=O)N2CCN(S(=O)(=O)c3ccccc3F)CC2)C1=O`, the “activity change, negative = inhibition” value was 16.7%. With `COc1ccc(Nc2nc(Cl)nc(NCc3ccco3)n2)cc1` the “activity change, negative = inhibition” value was -11.9%. For `CCc1ccc(NC(=O)Cn2ncn3c(cc4ccccc43)c2=O)cc1`, the “activity change, negative = inhibition” value was 9.52%. With `COc1ccc(C(=O)CCC(=O)Nc2cccnc2)c(OC)c1` the “activity change, negative = inhibition” value was -5.35%. In the case of `COc1ccc(Cl)cc1NC(=O)C(C)N1CCc2ccccc21` (stereo unspecified), the Potency is reported as 6.57 µM (active). With `O=c1[nH]cnc(O)c1C(c1ccc(F)cc1)c1c(O)nc[nH]c1=O` the “activity change, negative = inhibition” value was -0.229%. For `CN1CCN(S(=O)(=O)c2cccc(C(=O)N3CCc4ccccc43)c2)CC1`, the “activity change, negative = inhibition” value was 7.8%. In the case of `COc1cccc(N2CC(NS(=O)(=O)c3cccs3)CC2=O)c1` (stereo unspecified), the “activity change, negative = inhibition” value is reported as 3.72%. In the case of `c1ccc(Cc2cc[n+](Cc3ccccc3)cc2)cc1`, the Potency is reported as 1.17 µM (active). For `CN(CC(=O)Nc1cccc(F)c1)C(=O)C1=COCCO1`, the “activity change, negative = inhibition” value was -28.3%. With `COc1ccc(NC(=O)N2CCCC2C(=O)NCc2ccccc2Cl)cc1` (stereo unspecified) the “activity change, negative = inhibition” value was -14.8%. With `NC(=O)c1cc(S(=O)(=O)N2CCCC2)ccc1OCc1ccc(F)cc1` the “activity change, negative = inhibition” value was -18.6%. With `CC1CCN(C(=O)c2cccc(S(=O)(=O)N3CCCc4ccccc43)c2)CC1` the “activity change, negative = inhibition” value was -65.1%. In the case of `COc1ccc(C(C)NC(=S)NC2CCCCC2)cc1OC` (stereo unspecified), the Potency is reported as 2.08 µM (active). For `COc1cccc(/C=C/C(=O)OCC(=O)N2CCN(c3ccccc3)CC2)c1`, the “activity change, negative = inhibition” value was -22.5%. With `COCC1CCN(C(=O)CCc2nnc(C3(c4ccc(Cl)cc4)CCC3)o2)C1` (stereo unspecified) the “activity change, negative = inhibition” value was -14.5%. With `Cc1ccsc1C(=O)NC1CCCCC1C` (stereo unspecified) the “activity change, negative = inhibition” value was -9.34%. For `CCOc1ccccc1NC(=O)CCc1nnc2ccc(NCc3ccco3)nn12`, the “activity change, negative = inhibition” value was -8.77%. With `COc1cccc(C2CC(c3cccs3)=NN2C(=O)CSC2=NCCS2)c1OC` (stereo unspecified) the Potency was 10.4 µM (active). For `CC(C(=O)c1ccc(-c2ccccc2)cc1)[n+]1cccc(Br)c1` (stereo unspecified), the “activity change, negative = inhibition” value was 43.3%. With `CCOC(=O)c1cnc(-c2ccccc2)nc1Oc1ccc(C)cc1` the Potency was 3.29 µM (active). For `Cc1onc(-c2c(F)cccc2Cl)c1C(=O)N(C)CC(=O)Nc1cccc(F)c1`, the “activity change, negative = inhibition” value was -9.49%. With `O=C(NC1CCCCC1)c1ccc2c(=O)n(CC3CCCO3)c(=O)[nH]c2c1` (stereo unspecified) the “activity change, negative = inhibition” value was -28.7%. Molecule `CC(=O)c1nc2ccccc2n1Cc1ccccc1` has an activity change, negative = inhibition of 18.9% [at 0.00184 µM]. With `COc1cc(F)c(C2=CC(=O)CC(C)(C)C2)cc1F` the “activity change, negative = inhibition” value was 28.7%. With `COc1cccc(N2CC(C(=O)Nc3c(C)cccc3C)CC2=O)c1` (stereo unspecified) the “activity change, negative = inhibition” value was -9.22%. For `COc1ccccc1NC(=O)C(C)OC(=O)CC1CCCC1` (stereo unspecified), the “activity change, negative = inhibition” value was 6.22%. With `c1ccc2c(NCC3CCCO3)nc(-c3ccncc3)nc2c1` (stereo unspecified) the Potency was 13.1 µM (active). With `Cc1ccc(NC(=O)COC(=O)CN2CCCCCC2=O)c(C)c1` the “activity change, negative = inhibition” value was 19.1%. With `COc1ccc(NC(=S)NCc2cccs2)c(OC)c1` the “activity change, negative = inhibition” value was -9.21%. For `O=C(COC(=O)c1cccc(Cl)c1)NC1CCCCCCC1`, the “activity change, negative = inhibition” value was -11.6%. For `CC(Oc1ccccc1)C(=O)Nc1oc(-c2ccco2)c(-c2ccco2)c1C#N` (stereo unspecified), the “activity change, negative = inhibition” value was 33.3%. In the case of `c1cnc(N2CCN(c3ccc4ccccc4n3)CC2)nc1`, the “activity change, negative = inhibition” value is reported as 161%.
